Bioassay records deposited in PubChem by Broad Institute.
Tgondii IFNg = blocks Toxoplasma gondii growth in the presence of IFN-gamma; hit rate 3.8% among 69,000; activity change, negative = inhibition, % (no concentration beside the values); Toxoplasma gondii growth in IFN-gamma-treated host cells; stronger effect = lower value; in the data active = activity change below about -70%, passing the limit was not always enough;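 note: host cells are HeLa cells infected with Toxoplasma gondii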
Active calls of the source: *; i = inactive. This is one part of a sample in which hits are shown more often than they occur.

SMILES | Tgondii IFNg
C=CCn1c(=O)c(-c2nc(-c3ccc(C(=O)OC)cc3)no2)c(O)c2ccccc21 | 48
Cc1ccc(CN(CCN(C)C)C(=O)c2cccc3c2OCCO3)s1 | -2
CCN1C(=O)CCc2cc(NC(=O)c3ccc4c(c3)OCO4)ccc21 | -87*
CCC(=O)N1CCCC(C2C(=O)Nc3ccccc32)C1 (centres undefined) | 1
O=C(CSCc1ccccc1)OCc1nc2ccccc2s1 | 1
COc1ccc2ncc3c(c2c1)-c1cc(Cl)ccc1OC3 | 255
CNC(=O)CN1CCC(Oc2cc3c(Nc4cccc(Cl)c4F)ncnc3cc2OC)CC1 | -66
CCO[C@H]1COC[C@@H]1NC(=O)Cc1c(C)[nH]c2ccccc12 | 5
CCOc1ccc(NC(=O)Cn2ncc3c(N(CC)CC)ncnc32)cc1 | 75
O=C(Cc1c(F)cccc1Cl)NC(=O)NCCc1c(F)cccc1Cl | -83*
COc1ccc(-c2nnc(-c3nc(NCc4cccc(Cl)c4)c4ccccc4n3)o2)cc1 | 363
Cc1cc(C)cc(CCC(=O)N2CCN(S(=O)(=O)N3CCCC3)CC2)c1 | 6
C=CCN(Cc1ccccc1Cl)C(=O)CCC1CCOC1=O (centres undefined) | -4
O=C(CSc1nc2c(c(=O)n1-c1ccccc1)SCC2)Nc1ccc(-c2ccccc2)cn1 | -73*
CCc1ccc2occ(CC(=O)N3C[C@@H]4[C@H](C3)[C@H]3CC[C@@H]4O3)c2c1 | -6
O=C(Cc1ccc(O)cc1)NCCNC(=S)Nc1ccc(Cl)cc1 | -96*
CCc1nc(OCC(=O)Nc2cc(C)cc(C)c2)c2ccccc2n1 | -6
COc1ccc(-c2[nH]c3ncccc3c2CN2CCC(O)(c3ccccc3C)CC2)cc1 | -98*
COc1ccc(-c2n[nH]c(=S)n2Cc2ccccc2)cc1 | 53
CCN1c2cc(C)ccc2-n2cccc2C12CCN(C(=O)Nc1ccccc1)CC2 | -13
COc1ccc2c3c([nH]c2c1)[C@@H](CO)N(S(C)(=O)=O)CC31CN(CC2CCOCC2)C1 | 22
COc1ccccc1C(=O)Nc1ccc(-c2nc(Cn3nc(C)cc3C)c(C)o2)cc1 | -85*
COc1ccc(Cc2cnc(NC(=O)Cc3ccc(-n4nnnc4C)cc3)s2)cc1 | -62
O=C(N/N=C/c1ccccc1O)c1ccccc1O | -83*
O=C(NC1CCCC1)c1cncc(NS(=O)(=O)c2ccc3c(c2)OCCO3)c1 | 10
SMILES | Tgondii IFNg
COc1ccc(-c2nc3c(s2)CN(S(=O)(=O)c2ccc(C)c(C)c2)CC3)cc1 | -103*
COc1ccc(OC)c(NC(=O)N2CCC3(CC2)Nc2cc(C)ccc2-n2cccc23)c1 | 225
Cc1c(C(=O)NCCCN2C(C)CCCC2C)oc2ccc3c(c12)C(O)CC1(CCCCC1)O3 (centres undefined) | -56
COc1cccc(C2(NC(=O)CCN3Cc4ccccc4C3=O)CCCC2)c1 | 61
c1cc2c3c(c1)c1c(n3CCNC2)CCCC1 | 16
CCN1c2cc(C)ccc2-n2cccc2C12CCN(C(=O)Nc1ccc(C)c(F)c1)CC2 | 22
O=C(CN1CCN(S(=O)(=O)N2CCCC2)CC1)NCC1COc2ccccc2O1 (centres undefined) | 7
O=C(CC1COCCN1)N1CC=C(c2ccc(F)cc2)CC1 (centres undefined) | 9
O=C(c1ccccc1Br)N1CCc2c([nH]c3ccccc23)C1c1ccc(Cl)cc1 (centres undefined) | 358
Cc1ncc(-c2ccccn2)c(C2CCC(CNC(=O)c3scnc3C)CC2)n1 (centres undefined) | 8
COc1ccc(Cl)cc1S(=O)(=O)N1CCC2(CC1)Nc1ccc(C)c(C)c1-n1cccc12 | 16
CN(Cc1cnc2c(-c3ccccc3)cnn2c1)Cc1cccc2ncccc12 | -48
O=c1c(Cl)c(Oc2ccccc2)cnn1-c1ccccc1 | 72
CC(c1ccccn1)N(C)Cc1nc2ccccc2n1C(C)C (centres undefined) | -20
Cc1sc2ncnc(Oc3ccc(OCc4ccccc4)cc3)c2c1C | -101*
COc1ccccc1CNC(=O)Cn1c(=O)ccc2cc(S(=O)(=O)N3CCC(C)CC3)ccc21 | -33
CCn1c(=O)c(-c2nc(-c3ccccc3C)no2)c(O)c2cc(F)ccc21 | 35
Cc1cccc(NC(=O)N2CCC(c3nc(C(=O)N4CCCC4)c(C)o3)CC2)c1 | -19
Cc1ccc(NC(=O)CC(=O)N2CCC3(CCCN(C)CC3)CC2)cc1 | -69
Cc1ccc(-c2cc(-c3ccccc3)nc(-n3nc(C)cc3C)n2)cc1 | -104*
C=CCN1CCC2(CC1)CC(Nc1cc(OC)ncn1)c1ccccc1O2 (centres undefined) | 6
COc1ccc(-c2cn(CC[C@@H]3CC[C@@H](NC(=O)c4cnccn4)[C@H](CO)O3)nn2)cc1 | -14
CSc1sc(C2=NNC(O)(C(F)(F)F)C2)c2c1C(=O)CCC2(C)C (centres undefined) | -96*
Cc1cc(NC(=O)COc2ccccc2C(C)(C)C)n(Cc2cccnc2)n1 | 5
O=C(Cc1nc2ccc(Cl)cc2[nH]1)N1CCn2cncc2C1 | 22
Cc1ccc(-c2nc(CN3CCN(C(=O)NCCc4ccccc4)CC3)c(C)o2)cc1 | 1
NC(N)=N/N=C/c1ccc(OS(=O)(=O)c2ccccc2)cc1 | -77*
